USP2a inh – inhibitors of human ubiquitin-specific protease USP2a; O75604; USP2a enzymatic assay, qHTS inhibition; Potency, µM (top dose mostly 38.3 µM), without a hit: at the top dose activity change, negative = inhibition, hits mostly inhibitors; actives 0.1% (n = 60,000); also: potency is read from the fitted curve at half-maximal effect; nearly all actives have a fitted effect of over 60% in size
Target sequence (O75604 whole entry, looked up): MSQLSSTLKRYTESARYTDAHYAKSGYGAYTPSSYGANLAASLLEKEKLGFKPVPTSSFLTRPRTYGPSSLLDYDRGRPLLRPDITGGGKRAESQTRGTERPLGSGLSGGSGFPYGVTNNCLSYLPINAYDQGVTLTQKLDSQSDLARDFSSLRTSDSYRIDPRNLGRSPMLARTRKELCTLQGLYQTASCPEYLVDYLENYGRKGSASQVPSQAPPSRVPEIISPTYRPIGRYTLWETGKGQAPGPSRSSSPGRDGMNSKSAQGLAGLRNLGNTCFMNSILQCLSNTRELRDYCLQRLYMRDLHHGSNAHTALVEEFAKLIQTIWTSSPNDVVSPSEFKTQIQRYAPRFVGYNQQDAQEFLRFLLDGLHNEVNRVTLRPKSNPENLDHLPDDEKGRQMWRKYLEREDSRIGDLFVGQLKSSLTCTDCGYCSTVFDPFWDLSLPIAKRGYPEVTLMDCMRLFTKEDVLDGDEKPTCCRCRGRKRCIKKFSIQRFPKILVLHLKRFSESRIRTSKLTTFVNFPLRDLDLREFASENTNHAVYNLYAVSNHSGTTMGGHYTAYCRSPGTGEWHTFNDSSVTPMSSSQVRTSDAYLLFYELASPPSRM
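USP2 core (20nM final) preincubated 30 min RT with compound, then Ub-PLA2 20nM and NBD C6-HPC 20uM final added; buffer 20mM Tris-HCl pH 8.0, 2mM CaCl2. Fluorescence Ex 460/Em 535 read at 0 and 2.5 h; normalized to NEM.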
Peg3 imprint – induces erasure of genomic imprints in mouse ES cells | Potency, µM (series often up to 60.7 µM), without a hit: at the top dose activity change, positive = activation, hits mostly activators | actives 0.02% (n = 110,000) | mouse ES Peg3-LacZ reporter, beta-gal luminescence, 40 h; also: potency is read from the fitted curve at half-maximal effect
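Imprint erasure is scored as LacZ activity from the silenced maternal Peg3 allele in feeder-free female ES cells cultured 40 h with LIF. Luminescence is normalized to in-plate negative controls and fitted to the Hill equation.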
UbGFP stabilizer – inhibits proteasome, raising ubiquitin-GFP reporter fluorescence; Ubiquitin-GFP reporter cells, proteasome inhibition, GFP fluorescence; response scale: untreated = 0%, 10 µM MG-132 = 100%; Potency, µM (doses to about 45.9 µM), for inactives: at the top dose activation (GFP accumulation), hits mostly activators; 67,000 tested, under 10 active; AID 526; active = well fitted activation curve with a large enough effect, not every such curve was filed as active; inconclusive = small, poorly fitted or top-dose-only effect, or another doubt; inactive = no such curve, though single readings can be large or run the other way; also: potency is read from the fitted curve at half-maximal effect
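GFP accumulation read-out: laser plate cytometry counting ubiquitin(G76V)-GFP-expressing U2OS cells after 4 hr compound exposure at 37 °C. Titrations spanned 46 uM to 2.9 nM; 0% = basal, 100% = 10 uM MG-132; concentration-response curves fitted.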
IkB sig inh – IkB pathway inhibition in ABC-DLBCL cells; ABC-DLBCL IkBa-CBG/CBR dual luciferase ratio, 4 h; response scale: scaled: untreated 0%, proteasome inhibitor 100%; actives 0.04% (n = 110,000); Potency, µM (series often up to 57.1 µM), for the others: top-dose IkBa stabilization activation; active = well fitted curve in the direction sought with a large enough effect in the signal ratio, not every such curve was filed as active; inconclusive = small, poorly fitted or top-dose-only effect, or a change in a side signal; the % refers to the signal ratio;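 also: potency is read from the fitted curve at half-maximal effect; the direction sought is a rising ratio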
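Luminescence ratio of IκBα-fused green versus native red beetle luciferase in OCI-Ly3 cells, 4 h post-doxycycline with compound; red signal alone, scaled from basal (0%) to zero light (-100%), flagged nonspecific or cytotoxic effects.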
Epigenetic mod – epigenetic GFP locus derepression in mouse cells; mouse C127i GFP locus derepression, cytometry, 30 h; Potency, µM (series often up to 46.1 µM), for inactives: at the highest dose GFP derepression (activation); actives 0.09% (n = 68,000); AID 597; also: % of control where 0% means no effect
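Derepression screen: silenced CMV-GFP reporter in murine C127i cells, 30 h compound incubation at 37 C, washed cells imaged by laser-scanning cytometer to enumerate GFP-expressing objects of 20 to 120 um.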
HBB splicing – hemoglobin beta splicing modulation; HBB splicing reporter cell assay, activation; EGFP reporter with mutant IVS2-654 intron; response scale: normalised to 500 nM splice-correcting PNA; Potency, µM (highest dose often 46.1 µM), inactives show at the highest dose activation, most hits filed as activators; actives 0.06% (n = 65,000); also: potency is read from the fitted curve at half-maximal effect; 0% is about no effect
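Compounds were applied for 2 days to HeLa EGFP-654 cells, 500/well in Optimem with 2% FCS. The reporter's EGFP is disrupted by mis-splicing of beta-globin intron IVS2-654. Readout: summed well GFP fluorescence from 488 nm laser scanning; reference was 500 nM antisense […] 654 PNA.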
Active calls of the source: *; ? = inconclusive; · = not tested or not shown; [ ] = remark or other dose. An excerpt weighted towards active compounds, which were near 0.18% of everything screened. Unless noted, calls follow the shape of the dose curve; as a rule, active = well fitted curve in the direction sought with a large enough effect; inconclusive = small, poorly fitted or top-dose-only effect, or another doubt; inactive = no such curve, though single readings can be large; an effect the other way counts as inactive or inconclusive.

SMILES	USP2a inh	Peg3 imprint	UbGFP stabilizer	IkB sig inh	Epigenetic mod	HBB splicing
CN(C)C1C(=O)C(C(N)=O)=C(O)[C@@]2(O)C(=O)C3=C(O)c4c(O)ccc(Cl)c4[C@](C)(O)C3CC12 (stereo not given in full)	10µM*	-25.8%	·	·	·	·
O[N+]1=CC=CCC1=S.On1ccccc1=S.[Zn]	?	-30.7%	·	·	·	·
[Cd+2].[Cl-].[Cl-]	·	-22.4%	·	3.98µM*	·	-1.8%
CN(N=O)c1cc(O)ccc1O	15.8µM*	-7.2%	-3.2%	-4.7%	3.6%	0.8%
O=c1cccc2n1C[C@@H]1C[C@H]2CN2CCCC[C@H]12	·	·	-1.2%	3.4%[11.4 µM]	-2.4%[9.22 µM]	·
O=C(c1ccccc1)[C@H]1[C@H](c2ccccc2[N+](=O)[O-])N1C1CCCCC1 (stereo not given in full)	·	-20.9%[10.9 µM]	4.6%[9.17 µM]	5.01µM*	-3.4%[9.22 µM]	0.7%[9.22 µM]
CN1CSC(=S)N(C)C1	·	-33.1%	15.3%	3.8%	6.31µM*	0.8%
Cc1ccc(O)cc1	-15.2%	16.3%	·	1.6%	·	0.1%
CN1C[C@@H](CS(=O)(=O)N(C)C)C[C@H]2c3cccc4c3c(cn4C)C[C@@H]21	8.2%	·	-0.2%	-2.4%	-1.1%	1.7%
COc1ccc2c(c1O)-c1cccc3c1[C@H](C2)N(C)CC3	-1.7%	·	-8.2%	-0.1%	-1.1%	4.3%

Bioassay records: PubChem BioAssay, National Center for Advancing Translational Sciences (NCATS)
